Bioassay records (PubChem)
CSC inhib = blocks cancer stem cells. cancer stem cell-like cells viability, luminescence. inhibition, % at 7.5 µM. actives 1.1% (n = 300,000); in the data active = inhibition above about 75%; inconclusive = no clear call, values can overlap the other calls; tested in HMLE shEcad cells
Beta apoptosis = blocks beta cell apoptosis; protection from apoptosis, % (test concentration not listed); actives 0.8% (n = 300,000); INS-1E cytokine-induced death, ATP luminescence, 48 h; percent of positive-control rescue, neutral wells zero; AID 435005;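 active = Every replicate reaches about 75%, or at least half do and their mean reaches it too, limit read from the data; inconclusive = At least half of replicates reach the limit but their mean does not; inactive = Under half of replicates reach the limit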;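 also: higher means more ATP so stronger rescue from cytokine killing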
Calb FLC = C. albicans growth modulation with fluconazole; C. albicans CaCi-2 (fluconazole-resistant clinical isolate) + fluconazole, Alamar Blue growth, 48 h; actives 0.57% (n = 300,000); growth inhibition, % (concentration not given with the values);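 active = growth inhibition above about 58% in most replicates, limit read from the data, passing the limit was not always enough; inconclusive = exactly half the replicates above a set limit; inactive = most replicates below a set limit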;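 also: all wells also contain fluconazole at 8 µg/ml as a sub-toxic cotreatment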
Mdm2-MdmX inh = inhibitors of human Mdm2/MdmX interaction. SaOS-2 split-luciferase Mdm2/MdmX complementation, luminescence. inhibition, % at 8 µM. AID 485346. O15151+Q00987. actives 3% (n = 330,000);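 active = inhibition of at least 50% at 8 µM in the primary screen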
Target sequence (O15151 whole entry, looked up): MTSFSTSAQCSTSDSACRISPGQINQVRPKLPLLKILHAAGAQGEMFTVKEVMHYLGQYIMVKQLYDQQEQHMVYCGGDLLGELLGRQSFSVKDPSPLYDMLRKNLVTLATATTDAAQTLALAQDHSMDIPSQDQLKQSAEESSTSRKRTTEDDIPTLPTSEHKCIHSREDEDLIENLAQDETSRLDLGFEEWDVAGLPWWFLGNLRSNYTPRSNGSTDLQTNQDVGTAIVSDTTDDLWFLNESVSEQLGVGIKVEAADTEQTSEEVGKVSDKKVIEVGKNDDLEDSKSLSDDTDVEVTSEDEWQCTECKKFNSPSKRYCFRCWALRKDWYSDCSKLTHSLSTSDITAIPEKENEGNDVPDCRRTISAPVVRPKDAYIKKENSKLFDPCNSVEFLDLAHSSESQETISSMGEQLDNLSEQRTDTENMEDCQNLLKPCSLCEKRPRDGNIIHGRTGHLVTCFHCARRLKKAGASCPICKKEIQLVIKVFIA
Target sequence (Q00987 whole entry, looked up): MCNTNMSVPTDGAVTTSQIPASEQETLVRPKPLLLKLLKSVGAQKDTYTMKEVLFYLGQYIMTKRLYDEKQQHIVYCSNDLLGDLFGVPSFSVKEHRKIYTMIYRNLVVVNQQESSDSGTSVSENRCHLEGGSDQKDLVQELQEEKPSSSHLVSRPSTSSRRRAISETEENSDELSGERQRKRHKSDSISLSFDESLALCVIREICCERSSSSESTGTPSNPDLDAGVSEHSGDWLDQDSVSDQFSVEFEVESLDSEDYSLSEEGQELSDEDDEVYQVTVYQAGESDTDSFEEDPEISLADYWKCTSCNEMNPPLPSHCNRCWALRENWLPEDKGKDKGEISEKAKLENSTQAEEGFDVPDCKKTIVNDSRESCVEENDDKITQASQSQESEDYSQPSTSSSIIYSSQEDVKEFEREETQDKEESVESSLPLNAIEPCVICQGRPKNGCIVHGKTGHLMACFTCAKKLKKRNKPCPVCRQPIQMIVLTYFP
MPTP inh = permeability transition pore inhibition | isolated mouse mitochondria, Ca2+ swelling absorbance, 30 min | inhibition, % at 10 µM | actives 1.4% (n = 360,000);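 active = inhibition of 50% or more, scaled per plate between neutral and stimulator controls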
MPTP counter = mitochondrial membrane potential, counter-screen; shares compounds with MPTP inh; isolated mitochondria, Rhodamine 123 fluorescence; inhibition, % at 10 µM; actives 78% (n = 5,000); AID 624504; in the data active = inhibition above about 22%
MPTP swell DR = dose response confirmation of mitochondrial permeability transition pore inhibitors; shares compounds with MPTP inh; isolated mitochondria swelling, absorbance; IC50, µM; actives 58% (n = 780); AID 651561; in the data active = IC50 below about 20 µM
MPTP counter DR = MPTP inhibitor counter-screen activity, dose response. isolated mitochondria counterscreen, fluorescence read-out. actives 49% (n = 780). IC50, µM. shares compounds with MPTP inh. AID 651564; in the data active = IC50 below about 80 µM
Of the large screens only hits and unclear results are named; the others gave an inactive call (follow-up assays come after a bar, where shown). Hits are enriched below; roughly 4.8% of the tested compounds scored in any of these assays.

CCN(CC(=O)NCc1ccc(F)cc1)C(=O)/C=C/c1ccc(OC)cc1	none
Cc1cccc(Nc2c3c(nc4ccccc24)CCC3)c1	Calb FLC inconclusive, MPTP inh 78 | MPTP counter 74
Brc1ccc(CNc2ccc3ncccc3c2)cc1	MPTP inh 92 | MPTP counter 86
COc1ccc(OC(C)C(=O)Nc2cccc([N+](=O)[O-])c2)cc1 (stereo not given)	none
COC(=O)c1sccc1S(=O)(=O)Nc1ccc(C(O)(C(F)(F)F)C(F)(F)F)cc1	none (no result: CSC inhib, Beta apoptosis, Calb FLC, Mdm2-MdmX inh)
O=C(Nc1cccc2cccnc12)c1csc(COCCO)n1	none (no result: CSC inhib, Beta apoptosis, Calb FLC, Mdm2-MdmX inh)
CCOC(=O)C1=C(CC)Nc2ccccc2N/C1=N\S(=O)(=O)c1cc(Br)ccc1Br	MPTP inh 65.6 (no result: CSC inhib, Beta apoptosis) | MPTP counter 82.5
C=CCN=c1scc(-c2ccc(F)cc2)n1/N=C/c1ccccn1	none
O=C(Nc1cc(S(=O)(=O)N2CCCCC2)ccc1O)c1ccccc1NS(=O)(=O)c1ccc(F)cc1	MPTP inh 97 | MPTP counter 71
CCCCOc1ccc(C(=O)NCCN2CCC(n3c(=O)[nH]c4ccccc43)CC2)cc1	none (no result: CSC inhib, Beta apoptosis, Calb FLC, Mdm2-MdmX inh)
CSCCC(C(=O)NC(C)(C)C)n1c(-c2cccc(NC(C)=O)c2)nc2ccccc21 (stereo not given)	none (no result: CSC inhib, Beta apoptosis, Calb FLC, Mdm2-MdmX inh)
O=C(COc1ccc2ccccc2c1)Nc1ccc(Cc2ccncc2)cc1	MPTP inh 94 (no result: CSC inhib, Beta apoptosis) | MPTP counter 88
CC(C)COc1ccc(C/C(N)=N/n2cnnc2)cc1	MPTP inh 66 | MPTP counter 54
COc1ccc2nc(C)cc(SCC(=O)NNC(=O)COc3ccccc3)c2c1	none
CC(=O)Nc1ccc(S(=O)(=O)Nc2ccc3c(c2)OCCO3)cc1Cl	MPTP inh 79 | MPTP counter 58
O=C(Nc1cccc(Cl)c1)Nc1cc(S(=O)(=O)N2CCOCC2)ccc1N1CCCC1	MPTP inh 87 | MPTP counter 75
Cc1cc(Cl)ccc1OCC(=O)N1CCCCC1	none
CCc1ccc(OCC(=O)NC(NC(=S)Nc2ccccc2)C(Cl)(Cl)Cl)cc1 (stereo not given)	MPTP inh 80.2 (no result: CSC inhib) | MPTP counter 87.8
CC1(C(=O)NS(=O)(=O)Cc2ccccc2)CCN1C(=O)Cc1ccccc1Cl (stereo not given)	none (no result: CSC inhib, Beta apoptosis, Calb FLC, Mdm2-MdmX inh)
CN(C)CCCNC(=O)c1cccc(-c2cnc3cccnn23)c1	none (no result: CSC inhib, Beta apoptosis, Calb FLC, Mdm2-MdmX inh)
CCc1cc2cccc(C)c2nc1SCC(=O)Nc1cc(C)on1	none
COc1ccc(Cc2c(-c3ccc(Cl)cc3)nc3c(C)cc(Br)cn23)c(C)c1	none (no result: CSC inhib, Beta apoptosis, Calb FLC, Mdm2-MdmX inh)
Cc1n[nH]c(C)c1CCCCOc1ccccc1[N+](=O)[O-]	MPTP inh 85 | MPTP counter 74
O=C(Nc1ccc(CN2CCOCC2)cc1)c1cccc(-c2cc3ccccc3oc2=O)c1	none
CCOC(=O)[C@]12CCCC=C1N(Cc1ccc(Cl)cc1Cl)C(=O)[C@H](CC(=O)NCc1ccc(OC)c(OC)c1)C2	none (no result: CSC inhib, Beta apoptosis, Calb FLC, Mdm2-MdmX inh)
Cc1ccc(S(=O)(=O)N2CCOCC2)cc1NC(=O)Nc1ccc([N+](=O)[O-])cc1	MPTP inh 100 (no result: Calb FLC) | MPTP counter 99
O=C(COc1ccccc1C(=O)O)Nc1nc2ccc([N+](=O)[O-])cc2s1	MPTP inh 94 | MPTP counter 83
Cc1ccccc1CS(=O)(=O)CCC(=O)NCCCN1CCN(c2ccccc2F)CC1	none
O=C(Nc1ccc(F)c(F)c1)c1cnc(-c2ccccc2)nc1-c1ccccc1	MPTP inh 71.6 | MPTP counter inactive | MPTP swell DR inactive | MPTP counter DR 7.04
CCCCNc1ccc(C(=O)OCCOCCOCCOCCOCCOCCOCCOCCOCCOC)cc1	none (no result: Calb FLC)
Cc1cccc(OCC(=O)NCCCNC(=O)c2ccco2)c1	none (no result: Beta apoptosis)
COc1ccc(C(Nc2ccccn2)c2oc(CO)cc(=O)c2O)cc1 (stereo not given)	MPTP inh 96 | MPTP counter inactive
COc1ccc(CCC(=O)Nc2ccc(Cl)c(S(=O)(=O)N3CCCC3)c2)cc1	MPTP inh 96.3 | MPTP counter 85.0
O=S1(=O)CC(N2CCN(Cc3ccccc3F)CC2)CN1Cc1cn(Cc2cccc(Cl)c2)nn1 (stereo not given)	none (no result: CSC inhib, Beta apoptosis, Calb FLC, Mdm2-MdmX inh)
CC(C)(C)c1ccc(/C=C/C(=O)Nc2ccncc2)cc1	MPTP inh 98.1 | MPTP counter 92.2
Cc1cccc(C(=O)Nc2ccccc2C(=O)OCC(=O)Nc2ccc(C#N)cc2)c1	MPTP inh 77 (no result: CSC inhib) | MPTP counter 62
